# Screening results: PubChem BioAssay, National Center for Advancing Translational Sciences (NCATS)
# D1 PAM – Potentiators of Human D1 Dopamine Receptor: qHTS; D(1A) dopamine receptor (Homo sapiens), P21728; HEK293 TREx D1 cells, calcium flux, dopamine EC20 potentiation; potentiation, % at 10 µM; actives 0.036% (n = 360,000); AID 504651, 2011; in the data active means potentiation above about 30%; further: 0% is about no effect
# TRHR agonist – qHTS for Small Molecule Agonists and Allosteric Enhancers of Human TRH Receptor: Primary Screen for Agonists | Thyrotropin-releasing hormone receptor (Homo sapiens), P34981 | TRHR cells, calcium flux fluo-8, FDSS agonist mode | activation, % at 2 µM | actives 0.18% (n = 360,000); further: 0% is about no effect
# Target sequence (P34981 whole entry, looked up): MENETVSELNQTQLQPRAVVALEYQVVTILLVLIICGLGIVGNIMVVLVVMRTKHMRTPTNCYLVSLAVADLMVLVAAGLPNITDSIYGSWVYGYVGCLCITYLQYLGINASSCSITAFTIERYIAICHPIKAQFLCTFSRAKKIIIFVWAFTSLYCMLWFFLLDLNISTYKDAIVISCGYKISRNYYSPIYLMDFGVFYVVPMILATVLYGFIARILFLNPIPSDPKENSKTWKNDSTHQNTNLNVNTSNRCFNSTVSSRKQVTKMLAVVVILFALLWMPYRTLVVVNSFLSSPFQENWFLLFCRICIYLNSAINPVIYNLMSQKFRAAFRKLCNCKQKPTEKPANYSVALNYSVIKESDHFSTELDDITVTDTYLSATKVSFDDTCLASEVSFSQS
#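 TRHR-expressing cells loaded with fluo-8 calcium dye; 23 nL library compound pin-transferred, kinetic FDSS fluorescence (Ex 480/Em 530) recorded about 180 s for agonist-induced calcium release, before a 10 nM TRH EC20 addition for potentiator mode.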
# TRHR enhancer – qHTS for Small Molecule Agonists and Allosteric Enhancers of Human TRH Receptor: Primary Screen for Enhancers; enhancement, % at 2 µM; actives 0.66% (n = 360,000); TRHR cells, fluo-8 calcium fluorescence, EC20 TRH enhancement; in the data active means enhancement above about 30%; further: 0% is about no effect
#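 Enhancer read-out: after compound pinning and an initial kinetic agonist-mode read, an EC20 of TRH (10 nM final) was injected and fluo-8 calcium signal (Ex 480/Em 530) followed at 1 s/cycle for 100 cycles in TRHR-expressing cells.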
# D1 ag – Allosteric Agonists of the Human D1 Dopamine Receptor: qHTS; HEK293 T-REx D1 cells, calcium flux, agonist mode; activation, % at 2 µM; actives 1% (n = 360,000); further: 0% is about no effect
#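 Tetracycline-induced HEK293 TREx D1 cells, force-coupled to calcium signalling, were dye-loaded with a no-wash calcium kit. Compound was pin-added after a 10 s baseline. Fluorescence was read kinetically at 1 cycle/s for 180 s, with calcium rises flagged as agonism.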
# D1 antagonist – Antagonist of Human D 1 Dopamine Receptor: qHTS | actives 3.2% (n = 360,000) | HEK293 TREx D1 cells, calcium flux, dopamine EC80; active compounds read low | AID 504652, 2011 | D(1A) dopamine receptor (Homo sapiens), P21728 | activity change, negative = inhibition, % at 10 µM; in the data active means activity change below about -30%; further: on the % scale 0 is the no-effect control and ±100 the full control effect
#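 Allosteric or orthosteric antagonism assessed as attenuation of the calcium response to EC80 dopamine, added 180 s after compound, in induced HEK293 Trex D1 cells loaded with no-wash calcium dye.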
# * = called active by the depositor; . = not tested or not shown. Hits are enriched below; roughly 4.7% of the tested compounds scored in any of these assays. Unless noted, no stated cut-off is given here; in the data, active means activation above about 30%; inactive means the rest.
SMILES,D1 PAM,TRHR agonist,TRHR enhancer,D1 ag,D1 antagonist
O=[N+]([O-])c1ccc(Oc2ccc(S(=O)(=O)N3CCOCC3)cc2)cc1,.,-0.7,6.5,17.1,-41.6*
COc1ccc(-c2cc3ccc(O)c(CN4CCC(C)CC4)c3oc2=O)cc1,-2.1,2.1,25.2,25.8,-0.4
COc1ccc(CNC(=O)C(=O)NCC(c2ccco2)S(=O)(=O)c2cccs2)cc1 (stereo unspecified),-1.2,-0.2,2.8,1.0,.
Cc1cc(N2CCOCC2)nc2ccc(NC(=O)CCC(=O)N3CCN(c4ccc(F)cc4)CC3)cc12,3.1,0.9,-0.9,-1.0,-10.6
O=C(CCN1CCN(c2ccccc2)CC1)N/N=C/c1ccc([N+](=O)[O-])o1,-7.7,0.4,3.2,-4.3,-43.4*
FC(F)(F)c1cccc(-c2nc3nc(Cl)c(Cl)nc3[nH]2)c1,-7.7,6.9,-14.5,32.9*,-35.2*
CCNC(=S)N(CCO)Cc1cc2cc3c(cc2[nH]c1=O)OCO3,-1.6,0.1,34.2*,0.2,-22.0
CCN(c1ccccc1)c1nnc(NC(=O)Nc2ccc(C)cc2)s1,-2.8,-0.3,0.9,-2.4,-34.5*
COc1ccc(C2CCCN2C(=S)Nc2cccc(C)c2)cc1OC (stereo unspecified),3.0,-1.0,2.0,3.3,-59.1*
O=c1c2ccccc2sn1-c1ccc(F)cc1,-5.8,10.2,19.2,64.9*,-43.9*
COc1cc2c(cc1OC)-c1nnnn1C(C)(C)C2,-0.1,0.3,10.5,2.9,4.1
Cc1ccsc1CCN1C(=O)N(c2ccccc2)C(=O)C1CC(=O)Nc1ccc(F)cc1 (stereo unspecified),-4.0,2.1,-11.6,18.7,0.0
CCC1CCCCN1Cc1cn2c(-c3ccc(Br)cc3)nnc2s1 (stereo unspecified),-3.6,-0.1,-0.7,-0.2,-32.0*
CCOc1ccc(NC(=O)CC2C(=O)N(c3ccc(Cl)cc3)C(=O)N2Cc2cccs2)cc1 (stereo unspecified),-3.4,-0.2,4.5,0.7,-73.9*
CN(Cc1ccccc1)C(=O)CSc1nc(-c2ccc(F)cc2)cc(C(F)(F)F)n1,-3.0,-0.5,7.2,18.6,-4.6
C/C(=N\NC(=O)Cc1ccc(Cl)cc1)c1ccccc1O,-8.2,-0.6,-2.8,5.9,-35.8*
O=c1cc(COc2ccccc2Cl)nc2scc(-c3ccccc3)n12,-4.4,-0.7,-1.5,4.4,-10.3
Oc1ccccc1CNc1cccc2cccnc12,-3.9,0.4,-4.9,2.5,-4.6
CC(C)(C)OC(=O)N1CCC(c2c(C(=O)N3CCN(C4CCCCC4)CC3)cnn2-c2cccc(Cl)c2)CC1,1.4,6.7,20.9,-0.5,-7.4
Cc1ccc(NC(=O)C2CCCN(S(=O)(=O)c3ccc4c(c3)CCCC(=O)N4)C2)cc1N(C)C (stereo unspecified),-5.2,-0.7,-9.0,0.6,-6.7
CCSc1oc(-c2ccc(F)cc2)nc1S(=O)(=O)c1ccc(C)cc1,0.6,1.5,-1.3,21.0,7.2
CCCCCCCCCCC[N+](C)(C)CC/C=C1/c2ccccc2Sc2ccc(Cl)cc21,-8.8,2.5,0.7,48.0*,-8.2
Cc1cc(N)c(NC2=CC(=O)CC(C)(C)C2)cc1C,3.9,-0.6,0.7,31.4*,15.2
O=C(Nc1ccc(Nc2ccccc2)cc1)c1ccc(F)cc1,-9.1,1.4,-2.3,6.1,-17.6
Cc1cc(C)n2nc(C(=O)OCC(=O)NCc3ccc(Cl)cc3)nc2n1,-5.7,-0.2,3.0,-0.6,-32.8*
SMILES,D1 PAM,TRHR agonist,TRHR enhancer,D1 ag,D1 antagonist
COc1ccc2c(c1)c(=O)c(C(=O)c1ccc(C)c(C)c1)cn2CC(=O)Nc1ccc2c(c1)OCCO2,4.1,-0.2,1.4,2.3,-12.8
CCc1cccc(OCC(=O)Nc2ccc(S(=O)(=O)Nc3ncccn3)cc2)c1,1.6,-0.3,-1.0,0.7,4.3
CCN(CC)CCNC(=O)c1ccc(NC(=O)c2ccc(S(=O)(=O)N3CCCCCC3)cc2)cc1,-17.4,-0.3,10.3,1.5,-56.8*
Cc1cc(C)c(S(=O)(=O)NCc2ccc3c(c2)OCO3)c(C)c1,-6.2,-1.5,3.8,7.9,-35.7*
Cc1ccccc1-c1nnc(-c2ccc(Cl)cc2)o1,4.6,-0.5,7.6,9.5,0.5
CCN(CC)c1nc2ccccc2c(N)c1-c1ccccc1,-14.2,-0.9,13.3,22.2,-32.6*
COc1ccc(-c2nc3ccccc3n2Cc2ccc(Cl)cc2)cc1,-2.7,-0.8,1.4,24.9,-32.5*
Cc1ccc(NC(=O)CN2C(=O)NC(C)(c3ccc(Cl)cc3)C2=O)cc1 (stereo unspecified),-2.8,3.0,12.3,16.2,-12.1
Cc1ccc(-c2nc(S(=O)(=O)c3ccc(C)cc3)c(N3CCCCC3)o2)cc1,0.1,-1.1,4.4,-0.4,6.3
CCN1CCN(c2cc(=O)n(Cc3ccc(F)cc3)c(=O)[nH]2)CC1,-3.5,1.0,-3.3,0.7,15.7
Cc1ccc(S(=O)(=O)c2nc(-c3ccccc3Cl)oc2NCCCN2CCOCC2)cc1,-3.8,1.0,34.5*,-1.2,-7.7
COc1ccc(OCc2cccc(C(=O)Nc3ccc(CN4CCCCC4)cc3)c2)cc1,-11.1,2.6,-1.7,47.5*,-20.3
CCCc1cc(C(=O)OCC(=O)N(CCC)c2c(N)n(Cc3ccccc3)c(=O)[nH]c2=O)sc1C,39.6*,0.2,3.4,24.2,60.8
C[N+](C)(C)CCCCCCC(=O)/C=N/O,-1.4,0.3,-4.0,2.2,3.9
COC(=O)Cn1c2nc3ccccc3nc2c2cccc(C)c21,-8.7,0.1,2.2,-0.2,17.1
Cc1ccc(Nc2ccc(C(N)=O)cc2[N+](=O)[O-])cc1C,-11.7,-1.6,3.0,0.6,-52.9*
COc1ccccc1NCC(O)Cn1c2ccccc2c2ccccc21 (stereo unspecified),1.6,0.2,-6.8,-0.6,-0.6
COc1ccc(/C=N/NC(=O)c2cccc(Br)c2)cc1CN1CCOCC1,-8.3,0.4,6.4,0.4,1.2
